# Reference: the supplement of paper PMC6522484
# ± gives the standard deviation of the averaged measurements.
# Key:
# [1] = system: DLD1; experiment: cell viability (CellTiter-Glo) relative to plate median (fraction of plate median); higher = more viable cells; details: 10 µM, treatment time 24 h
# Summary of the method: (§1)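 Each value averages two independent replicates in which the well signal was normalised to the plate median (webcellHTS2, additive, without log transformation). The signal was firefly luciferase or CellTiterGlo luminescence, read on parallel plates with a Tecan F500. The cells were colorectal cancer lines with stable lentiviral TCF/Wnt firefly luciferase reporters in 384-well plates, dosed 24 h after seeding with kinase inhibitor library compounds at a final 10 µM for 24 h.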
# [2] = system: HCT116; experiment: as above; details: 10 µM; treatment time 24 h; reporter: TCF4/Wnt
# Summary of the method: as §1
# [3] = system: SW480; experiment: as above; details: 10 µM; treatment time 24 h; reporter: 7TFP
# Summary of the method: as §1
# [4] = system: DLD1; experiment: TCF/Wnt firefly luciferase reporter signal relative to plate median (fraction of plate median); higher = higher Wnt reporter signal; details: 10 µM, treatment time 24 h
# Summary of the method: as §1
# [5] = system: HCT116; experiment: as above; details: 10 µM; treatment time 24 h; reporter: TCF4/Wnt
# Summary of the method: as §1
# [6] = system: SW480; experiment: as above; details: 10 µM; treatment time 24 h; reporter: 7TFP
# Summary of the method: as §1
Compound,cell viability ([1]; reporter: 7TFP),cell viability ([1]; reporter: TCF4/Wnt),cell viability [2],cell viability [3],TCF/Wnt firefly luciferase reporter signal ([4]; reporter: 7TFP),TCF/Wnt firefly luciferase reporter signal ([4]; reporter: TCF4/Wnt),TCF/Wnt firefly luciferase reporter signal [5],TCF/Wnt firefly luciferase reporter signal [6]
CO[C@H]1C[C@@H]2CC[C@@H](C)[C@@](O)(O2)C(=O)C(=O)N2CCCC[C@H]2C(=O)O[C@H]([C@H](C)C[C@@H]2CC[C@@H](O)[C@H](OC)C2)CC(=O)[C@H](C)/C=C(\C)[C@@H](O)[C@@H](OC)C(=O)[C@H](C)C[C@H](C)/C=C/C=C/C=C/1C [Rapamycin (Sirolimus)],1.07 ± 0.1,0.904 ± 0.15,0.95 ± 0.017,1.24 ± 0.014,1.07 ± 0.071,1.09 ± 0.26,1.38 ± 0.42,1.65 ± 0.11
CCCS(=O)(=O)Nc1ccc(F)c(C(=O)c2c[nH]c3ncc(Cl)cc23)c1F,1.03 ± 0.08,0.942 ± 0.074,1.12 ± 0.071,0.837 ± 0.013,0.775 ± 0.33,0.746 ± 0.1,1.05 ± 0.11,0.786 ± 0.067
CCC[C@H](NC(=O)/C(C#N)=C/c1cccc(Br)n1)c1ccccc1,0.421 ± 0.17,0.532 ± 0.038,0.13 ± 0.066,0.826 ± 0.11,0.0449 ± 0.0065,0.0661 ± 0.016,0.0353 ± 0.0076,0.037 ± 0.0048
COc1cc2c(N3CCN(C(=O)Nc4ccc(OC(C)C)cc4)CC3)ncnc2cc1OCCCN1CCCCC1 [Tandutinib (MLN518)],1.09 ± 0.05,1.1 ± 0.085,1.09 ± 0.028,1.11,0.956 ± 0.12,1.03 ± 0.028,1.08 ± 0.035,1.33 ± 0.05
CC(C)(C)c1nc(-c2cccc(NS(=O)(=O)c3c(F)cccc3F)c2F)c(-c2ccnc(N)n2)s1,1 ± 0.051,0.981 ± 0.042,1.055 ± 0.0071,1.06 ± 0.064,1.18 ± 0.071,1.05 ± 0.05,0.931 ± 0.47,1.75 ± 0.014
Cc1cc(C)c(/C=C2\C(=O)Nc3ccccc32)[nH]1 [Semaxanib (SU5416)],0.951 ± 0.016,1.02 ± 0.038,1.2 ± 0.071,0.879 ± 0.028,1.47 ± 0.021,1.335 ± 0.0071,0.91 ± 0.11,1.04 ± 0.021
CC(C)(C)Cn1c(N)nc2ccc(-c3[nH]c(C(C)(C)C)nc3-c3ccc(F)cc3)nc21,1.07 ± 0.12,0.931 ± 0.089,0.928 ± 0.071,1.11,1.21 ± 0.05,0.969 ± 0.1,1.45 ± 0.38,1.36 ± 0.014
Cn1cc(C2=C(c3ccc(Cl)cc3Cl)C(=O)NC2=O)c2ccccc21,1.05 ± 0.18,0.952 ± 0.058,1.01 ± 0.088,0.993 ± 0.067,1.4 ± 0.057,1.35 ± 0.43,1.56 ± 0.61,1.35 ± 0.16
O=C(O)c1ccc(Nc2ncc3c(n2)-c2ccc(Cl)cc2C(c2c(F)cccc2F)=NC3)cc1,1.06 ± 0.028,0.993 ± 0.067,0.982 ± 0.0042,1.01 ± 0.055,1.1 ± 0.19,1.11 ± 0.042,1.375 ± 0.0071,0.9575 ± 0.00071
CS(=O)(=O)CCNCc1ccc(-c2ccc3ncnc(Nc4ccc(OCc5cccc(F)c5)c(Cl)c4)c3c2)o1 [Lapatinib Ditosylate (Tykerb)],1.06 ± 0.078,1.02 ± 0.03,0.972 ± 0.04,0.913 ± 0.035,1.27 ± 0.078,1.1 ± 0.042,1.25 ± 0.18,1.16 ± 0.057
COc1cc2c(Oc3ccc4[nH]c(C)cc4c3F)ncnc2cc1OCCCN1CCCC1 [Cediranib (AZD2171)],0.659 ± 0.18,0.769 ± 0.054,0.658 ± 0.02,0.893 ± 0.067,0.968 ± 0.51,0.801 ± 0.32,0.354 ± 0.15,0.699 ± 0.12
C[C@@H](Oc1cc(-c2cnn(C3CCNCC3)c2)cnc1N)c1c(Cl)ccc(F)c1Cl,0.882 ± 0.067,1.04 ± 0.042,0.674 ± 0.1,0.996 ± 0.048,0.833 ± 0.16,0.831 ± 0.077,0.978 ± 0.29,0.682 ± 0.15
Cc1[nH]c(/C=C2\C(=O)Nc3ccc(S(=O)(=O)Cc4c(Cl)cccc4Cl)cc32)c(C)c1C(=O)N1CCC[C@@H]1CN1CCCC1,0.691 ± 0.27,0.648 ± 0.43,0.826 ± 0.33,0.798 ± 0.34,0.7 ± 0.36,0.868 ± 0.16,0.7 ± 0.88,1.21 ± 0.028
Cc1cc(Nc2nc(N[C@@H](C)c3ccc(F)cc3)c(C#N)cc2F)n[nH]1,0.875 ± 0.17,0.843 ± 0.062,0.831 ± 0.015,1.02 ± 0.035,1.14 ± 0.23,1.15 ± 0.25,1.22 ± 1.1,0.804 ± 0.38
Cc1cc2c(F)c(Oc3ncnn4cc(OC[C@@H](C)O)c(C)c34)ccc2[nH]1,0.958 ± 0.13,1.01 ± 0.028,1.16 ± 0.014,0.942 ± 0.021,0.846 ± 0.22,1.05 ± 0.13,0.961 ± 0.11,0.978 ± 0.031
O=C(Nc1cccc(Cl)c1)Nc1ncc(CCNc2ncnc3ccsc23)s1,0.87 ± 0.023,0.8545 ± 0.0064,0.947 ± 0.03,0.922 ± 0.012,0.743 ± 0.15,0.952 ± 0.029,1.45,0.82 ± 0.061
CC(=O)Nc1nc(C)c(-c2ccc(Cl)c(S(=O)(=O)NCCO)c2)s1,0.939 ± 0.13,0.947 ± 0.0014,0.974 ± 0.051,1.1,0.9 ± 0.037,1 ± 0.08,1.09 ± 0.085,0.944 ± 0.033
Cc1cc(CN2CCN(c3c(Br)cnc4nc(-c5ccc(N6CCN(C)CC6)cc5)[nH]c34)CC2)no1,1.09 ± 0.23,1.01 ± 0.021,1.04 ± 0.014,1.08 ± 0.057,1.42 ± 0.15,1.49 ± 0.18,1.72 ± 0.46,1.34 ± 0.4
CN(C[C@@H]1COCCO1)S(=O)(=O)Nc1ccc2ccc3ncc(-c4cnn(C)c4)cc3c(=O)c2c1,0.907 ± 0.053,0.888 ± 0.044,0.926 ± 0.15,0.9835 ± 0.0064,0.96 ± 0.1,1.07 ± 0.035,0.972 ± 0.39,1.02 ± 0.36
C=CC(=O)Nc1cccc(Oc2nc(Nc3ccc(N4CCN(C)CC4)cc3OC)ncc2Cl)c1,1.24 ± 0.014,1.08 ± 0.042,1.14 ± 0.05,0.922 ± 0.064,1.16 ± 0.078,1.05 ± 0.05,0.722 ± 0.55,0.71 ± 0.31
COc1cc(OC)c(/C=C/S(=O)(=O)Cc2ccc(OC)c(NCC(=O)O)c2)c(OC)c1,0.988 ± 0.074,1.01 ± 0.025,0.631 ± 0.14,1.04,0.726 ± 0.011,0.772 ± 0.0014,0.198 ± 0.013,0.694 ± 0.069
